# Experimental data taken from the supplement of paper PMC10037445.
# Whole data set: some 2,900 compounds, median “NF-kB SEAP reporter activity, fold change vs agonist alone” near 0.99, cut for the highest 2% near 2.6. This is one part of a sample in which the highest values are shown more often than they occur.
# Experiments:
# RAW-Dual [1] = assay: NF-kB SEAP reporter activity, fold change vs agonist alone; cytotoxicity flag (confluency mask): cytotoxic (confluency <70% of control); higher = enhanced NF-kB activity
# In short: (§1)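 Cytotoxic wells were those whose IncuCyte confluency was below 70% of agonist controls in both mask sets. The cells were RAW-Dual macrophages at 50,000 cells/well in DMEM on 384-well plates, dosed with 50 nL of library stock by pin tool, stimulated with a PRR agonist 1 h later, and kept at 37 °C, 5% CO2 for 20 hours. IRF and NF-κB reporter activity, as fold change over agonist-alone wells, came from supernatant read by QuantiLuc luminescence and QuantiBlue absorbance, respectively.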
# RAW-Dual [2] = assay: NF-kB SEAP reporter activity, fold change vs agonist alone; higher = enhanced NF-kB activity; settings: library stock concentration (final ~1000-fold dilution): 10 mM
# In short: as §1
# RAW-Dual [3] = assay: NF-kB SEAP reporter activity, fold change vs agonist alone; cytotoxicity flag (confluency mask): not cytotoxic; higher = enhanced NF-kB activity
# In short: as §1
# [4] = agonist: ODN 1826 (TLR9) 0.5 ug/mL
# [5] = agonist: Pam2CSK4 (TLR2/6) 0.1 ug/mL
# [6] = agonist: Pam3CSK4 (TLR2/1) 0.1 ug/mL
# [7] = cytotoxicity flag (confluency mask): cytotoxic (confluency <70% of control), agonist: Imiquimod (TLR7) […]
# [8] = cytotoxicity flag (confluency mask): cytotoxic (confluency <70% of control), agonist: MPLA (TLR4) […]
# [9] = cytotoxicity flag (confluency mask): not cytotoxic, agonist: Imiquimod (TLR7) […]
# [10] = cytotoxicity flag (confluency mask): not cytotoxic, agonist: MPLA (TLR4) […]
compound,measurement,setting,value
CN1C(=O)C(C)(C)Oc2c(-c3cn(C)c(=O)c4[nH]ccc34)cc(S(C)(=O)=O)cc21 (library stock concentration (final ~1000-fold dilution): 10 mM),NF-kB SEAP reporter activity,RAW-Dual [1]; agonist: LPS (TLR4) 0.1 ug/mL,2.16
same,NF-kB SEAP reporter activity,RAW-Dual [1]; [4],1.73
same,NF-kB SEAP reporter activity,RAW-Dual [1]; [5],0.658
same,NF-kB SEAP reporter activity,RAW-Dual [1]; [6],1.99
CCS(=O)(=O)Nc1ccc(Oc2ccc(F)cc2F)c(-c2cn(C)c(=O)c3[nH]ccc23)c1,NF-kB SEAP reporter activity,RAW-Dual [2]; [7],1.54
same,NF-kB SEAP reporter activity,RAW-Dual [2]; [8],2.13
CC1OC(OC2C(CO)OC(OCC3OC(OC(=O)[C@]45CC[C@@H](C)[C@H](C)[C@H]4C4=CCC6[C@@]7(C)C[C@@H](O)[C@@H](O)[C@@](C)(CO)C7CC[C@@]6(C)[C@]4(C)CC5)C(O)C(O)C3O)C(O)C2O)C(O)C(O)C1O (stereo partly specified) (library stock concentration (final ~1000-fold dilution): 10 mM),NF-kB SEAP reporter activity,RAW-Dual [3]; agonist: LPS (TLR4) 0.1 ug/mL,1.08
same,NF-kB SEAP reporter activity,RAW-Dual [3]; [4],0.915
same,NF-kB SEAP reporter activity,RAW-Dual [3]; [5],1.06
same,NF-kB SEAP reporter activity,RAW-Dual [3]; [6],1.1
CC1OC(OC2C(CO)OC(OCC3OC(OC(=O)[C@]45CC[C@@H](C)[C@H](C)[C@H]4C4=CCC6[C@@]7(C)C[C@@H](O)[C@@H](O)[C@@](C)(CO)C7CC[C@@]6(C)[C@]4(C)CC5)C(O)C(O)C3O)C(O)C2O)C(O)C(O)C1O (stereo partly specified),NF-kB SEAP reporter activity,RAW-Dual [2]; [9],0.975
same,NF-kB SEAP reporter activity,RAW-Dual [2]; [10],1.12
Cc1c(CN2CCC(Nc3ncnc4sc(CC(F)(F)F)cc34)CC2)ccc2[nH]c(C#N)cc12 (library stock concentration (final ~1000-fold dilution): 10 mM),NF-kB SEAP reporter activity,RAW-Dual [3]; agonist: LPS (TLR4) 0.1 ug/mL,1.32
same,NF-kB SEAP reporter activity,RAW-Dual [3]; [4],0.176
same,NF-kB SEAP reporter activity,RAW-Dual [3]; [5],0.631
same,NF-kB SEAP reporter activity,RAW-Dual [3]; [6],0.575
Cc1c(CN2CCC(Nc3ncnc4sc(CC(F)(F)F)cc34)CC2)ccc2[nH]c(C#N)cc12,NF-kB SEAP reporter activity,RAW-Dual [2]; [9],0.878
same,NF-kB SEAP reporter activity,RAW-Dual [2]; [10],0.915
O=C(NC1=CC(=O)[C@H]2O[C@H]2[C@H]1O)c1ccccc1O,NF-kB SEAP reporter activity,RAW-Dual [2]; [9],1
same,NF-kB SEAP reporter activity,RAW-Dual [2]; [10],1.08
O=C(NC1=CC(=O)[C@H]2O[C@H]2[C@H]1O)c1ccccc1O (library stock concentration (final ~1000-fold dilution): 10 mM),NF-kB SEAP reporter activity,RAW-Dual [3]; agonist: LPS (TLR4) 0.1 ug/mL,0.727
same,NF-kB SEAP reporter activity,RAW-Dual [3]; [4],0.951
same,NF-kB SEAP reporter activity,RAW-Dual [3]; [5],0.806
same,NF-kB SEAP reporter activity,RAW-Dual [3]; [6],0.551
COc1ccc(CNC(=O)CCl)cc1OC,NF-kB SEAP reporter activity,RAW-Dual [2]; [9],1.02
same,NF-kB SEAP reporter activity,RAW-Dual [2]; [10],0.962
COc1cc(OC)c(C=CS(=O)(=O)Cc2ccc(OC)c(NCC(=O)O)c2)c(OC)c1,NF-kB SEAP reporter activity,RAW-Dual [2]; [9],2.64
same,NF-kB SEAP reporter activity,RAW-Dual [2]; [10],2.27
COc1ccc(CNC(=O)CCl)cc1OC (library stock concentration (final ~1000-fold dilution): 10 mM),NF-kB SEAP reporter activity,RAW-Dual [3]; agonist: LPS (TLR4) 0.1 ug/mL,0.67
same,NF-kB SEAP reporter activity,RAW-Dual [3]; [4],0.674
same,NF-kB SEAP reporter activity,RAW-Dual [3]; [5],0.728
same,NF-kB SEAP reporter activity,RAW-Dual [3]; [6],0.679
COc1cc(OC)c(C=CS(=O)(=O)Cc2ccc(OC)c(NCC(=O)O)c2)c(OC)c1 (library stock concentration (final ~1000-fold dilution): 10 mM),NF-kB SEAP reporter activity,RAW-Dual [3]; agonist: LPS (TLR4) 0.1 ug/mL,4.24
same,NF-kB SEAP reporter activity,RAW-Dual [3]; [4],3.24
same,NF-kB SEAP reporter activity,RAW-Dual [3]; [5],2.21
same,NF-kB SEAP reporter activity,RAW-Dual [3]; [6],2.56
CC(=O)C1CCC2C3CCC4=CC(=O)CCC4(C)C3CCC12C (stereo unspecified),NF-kB SEAP reporter activity,RAW-Dual [2]; [9],0.441
same,NF-kB SEAP reporter activity,RAW-Dual [2]; [10],1.06
CC(=O)C1CCC2C3CCC4=CC(=O)CCC4(C)C3CCC12C (stereo unspecified) (library stock concentration (final ~1000-fold dilution): 10 mM),NF-kB SEAP reporter activity,RAW-Dual [3]; agonist: LPS (TLR4) 0.1 ug/mL,0.981
same,NF-kB SEAP reporter activity,RAW-Dual [3]; [4],1.06
same,NF-kB SEAP reporter activity,RAW-Dual [3]; [5],1.38
same,NF-kB SEAP reporter activity,RAW-Dual [3]; [6],1.51
O=C1CN(/N=C/c2ccc([N+](=O)[O-])o2)C(=O)N1 (library stock concentration (final ~1000-fold dilution): 10 mM),NF-kB SEAP reporter activity,RAW-Dual [3]; agonist: LPS (TLR4) 0.1 ug/mL,1.09
same,NF-kB SEAP reporter activity,RAW-Dual [3]; [4],0.855
same,NF-kB SEAP reporter activity,RAW-Dual [3]; [5],1.1
same,NF-kB SEAP reporter activity,RAW-Dual [3]; [6],1.11
O=C(N/N=C/c1ccc([N+](=O)[O-])o1)c1ccc(O)cc1 (library stock concentration (final ~1000-fold dilution): 10 mM),NF-kB SEAP reporter activity,RAW-Dual [1]; agonist: LPS (TLR4) 0.1 ug/mL,3.8
same,NF-kB SEAP reporter activity,RAW-Dual [1]; [4],1.64
same,NF-kB SEAP reporter activity,RAW-Dual [1]; [5],1.38
same,NF-kB SEAP reporter activity,RAW-Dual [1]; [6],1.55
O=C1CN(/N=C/c2ccc([N+](=O)[O-])o2)C(=O)N1,NF-kB SEAP reporter activity,RAW-Dual [2]; [9],0.924
same,NF-kB SEAP reporter activity,RAW-Dual [2]; [10],0.948
Cc1ccc(/C=N/NC(=O)c2ccccc2Oc2ccccc2)o1,NF-kB SEAP reporter activity,RAW-Dual [2]; [9],0.972
same,NF-kB SEAP reporter activity,RAW-Dual [2]; [10],1.09
Cc1ccc(/C=N/NC(=O)c2ccccc2Oc2ccccc2)o1 (library stock concentration (final ~1000-fold dilution): 10 mM),NF-kB SEAP reporter activity,RAW-Dual [3]; agonist: LPS (TLR4) 0.1 ug/mL,1.08
same,NF-kB SEAP reporter activity,RAW-Dual [3]; [4],0.922
same,NF-kB SEAP reporter activity,RAW-Dual [3]; [5],0.955
same,NF-kB SEAP reporter activity,RAW-Dual [3]; [6],1.31
O=C(N/N=C/c1ccc([N+](=O)[O-])o1)c1ccc(O)cc1,NF-kB SEAP reporter activity,RAW-Dual [2]; [7],2.58
same,NF-kB SEAP reporter activity,RAW-Dual [2]; [8],2.03
COC1/C=C\C=C(/C)C(=O)NC2=CC(=O)C(NCCN(C)C)=C(CC(C)CC(OC)C(O)C(C)/C=C(\C)C1OC(N)=O)C2=O.Cl (stereo unspecified) (library stock concentration (final ~1000-fold dilution): 10 mM),NF-kB SEAP reporter activity,RAW-Dual [3]; agonist: LPS (TLR4) 0.1 ug/mL,0.267
same,NF-kB SEAP reporter activity,RAW-Dual [3]; [4],0.313
same,NF-kB SEAP reporter activity,RAW-Dual [3]; [5],0.154
same,NF-kB SEAP reporter activity,RAW-Dual [3]; [6],0.199
COC1/C=C\C=C(/C)C(=O)NC2=CC(=O)C(NCCN(C)C)=C(CC(C)CC(OC)C(O)C(C)/C=C(\C)C1OC(N)=O)C2=O.Cl (stereo unspecified),NF-kB SEAP reporter activity,RAW-Dual [2]; [9],0.497
same,NF-kB SEAP reporter activity,RAW-Dual [2]; [10],0.345
